High-throughput results deposited in PubChem BioAssay by National Center for Advancing Translational Sciences (NCATS).
Shown are actives, neighbours in structure and some others; about 19% of the full set was active somewhere.
HT1080 IDH1KD tx – qHTS for induction of synthetic lethality in tumor cells producing 2HG: qHTS for the HT-1080-IDH1KD cell line; HT-1080 IDH1 knockdown viability, ATP luminescence, 48 h; Potency, µM (doses to about 46.1 µM), without a hit: at the top dose activity, negative = toxicity, most hits filed as cytotoxic; 2% of 360,000 active; AID 686971, 2013;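 further: 0% = DMSO wells and -100% = cell-free medium wells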
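After a 2 h attachment period, IDH1KD HT-1080 cells took pin-transferred compound for 48 h at 37 °C; ATP-based luminescence after 10 min room-temperature reagent incubation reported viability.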
TDP1 cell noCPT – qHTS for Inhibitors of human tyrosyl-DNA phosphodiesterase 1 (TDP1): qHTS in cells in absence of CPT | DT40 Tdp1-/- hTDP1 cells, no CPT, ATP luminescence, 48 h | Potency, µM (series often up to 46.2 µM), for the others: top-dose activity change, negative = growth inhibition, actives largely listed as inhibitors | 15% of 420,000 active; further: nearly all actives have a fitted effect of over 55% in size
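Chicken DT40 Tdp1-/- cells complemented with human TDP1, screened without camptothecin (DMSO vehicle only), 400 cells/well. Compounds pin-transferred, cells incubated at 37 °C for at least 48 hr. Growth read as ATP-dependent luminescence (CellTiter-Glo, 30 min at RT).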
KB-V1 cytotox – qHTS assay for MDR1-selective chemotherapeutics: Primary screen using the drug-selected MDR subline cells KB-V1; KB-V1 MDR cells viability, CellTiter-Glo, 72 h; Potency, µM (doses to about 46.1 µM), hits mostly cytotoxic; 3.4% of 400,000 active; AID 1347076, 2019; further: nearly all actives have a fitted effect of over 60% in size
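KB-V1 cells (P-gp-expressing MDR subline of KB-3-1) in phenol-red-free DMEM with 10% FBS were exposed to library compounds over a concentration series for 72 h at 37 degrees C. Viability read by CellTiter-Glo luminescence; concentration-effect curves fitted after normalization.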
HT1080-NT tox – qHTS for induction of synthetic lethality in tumor cells producing 2HG: qHTS for the HT-1080-NT fibrosarcoma cell line; HT-1080-NT fibrosarcoma viability, CellTiter-Glo ATP luminescence, 48 h; Potency, µM (series often up to 46.1 µM), for the others: at the top dose activity, negative = less viability, usual class: cytotoxic; 1.6% of 360,000 active;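 further: NT is the 2HG producing partner of a matched IDH1 knockdown line; 0% = DMSO-treated cells and -100% = media-only wells without cells; nearly all actives have a fitted effect of over 55% in size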
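A 48-hour cytotoxicity screen used HT-1080-NT cells plated 2 hours before compound delivery. ATP-based CellTiter-Glo luminescence measured viability, normalized to DMSO and no-cell controls.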
KB-3-1 tox – qHTS assay for MDR1-selective chemotherapeutics: Primary screen using the parental adenocarcinoma cell KB-3-1 | KB-3-1 viability, CellTiter-Glo ATP luminescence, 72 h | AID 1347075, 2019 | 1.4% of 400,000 active | Potency, µM (doses to about 46.1 µM), most hits filed as cytotoxic; further: nearly all actives have a fitted effect of over 60% in size
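Here the drug-naive KB-3-1 line serves as comparator for MDR sub-line selectivity; cells received compound titrations, 72 h at 37 °C, then CellTiter-Glo readout.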
DT40 TDP1 CPT – qHTS for Inhibitors of human tyrosyl-DNA phosphodiesterase 1 (TDP1): qHTS in cells in presence of CPT. chicken DT40 Tdp1-/-;hTDP1 cells + 20 nM CPT, ATP luminescence, 48 h. Potency, µM (titrated, usually from 46.2 µM), inactives show at the highest dose activity change, negative = growth inhibition, hits mostly inhibitors. 12% of 420,000 active. AID 686979, 2013; further: nearly all actives have a fitted effect of over 55% in size
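Chicken DT40 Tdp1-/- cells stably complemented with human TDP1 were seeded at 400 cells/well in medium containing 20 nM camptothecin, exposed to pin-transferred compounds, and grown at 37 °C for at least 48 hr. Viability was read as ATP luminescence.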
* hit, by the source's call; i = inactive; u = inconclusive; x = not tested or not shown; ! = not active in a repeat; [ ] = another dose, or the depositor's remark. The call rests on the fitted dose curve; in most records, active means well fitted curve in the direction sought with a large enough effect; inconclusive means small, poorly fitted or top-dose-only effect, or another doubt; inactive means no such curve, though single readings can be large; an effect the other way counts as inactive or inconclusive. Unless noted, on the % scale 0 is the no-effect control and ±100 the full control effect; potency means the concentration at half of the fitted maximal effect.

SMILES	HT1080 IDH1KD tx	TDP1 cell noCPT	KB-V1 cytotox	HT1080-NT tox	KB-3-1 tox	DT40 TDP1 CPT
CC1(C(=O)N2Cc3ccccc3C2)CCN1C(=O)C1(c2ccc(Cl)cc2)CC1 (configuration not stated)	-8.7%	u	i	-1.9%	i	16.4µM*
CCOc1ccc(-c2cc(C(=O)NCc3ccccc3)c3c(-c4ccc(CC)cc4)[nH]nc3n2)cc1	x	u	i	x	i	20.6µM*
COc1cccc(CNC(=O)c2cc(-c3cccs3)nc3ccccc23)c1	x	-26.5%	i	x	i	-13.7%
O=C(O)c1cccc(Nc2nc(-c3cccnc3)nc3ccccc23)c1	-18.8%	u	i	1.8%	u	u
Cc1ccc(C(=O)NCCSCc2ccccc2)cc1[N+](=O)[O-]	24.9%	u	20.6µM*	4.2%	i	u
O=C1C=C(c2cccc(Br)c2)C[C@@H](c2ccc(Cl)cc2)C1	-16.2%	u	i	0.0%	i	16.4µM*
CC(=O)Nc1ccc(NC(=O)Cn2c(=O)ccc3cc(S(=O)(=O)N4CCC(C)CC4)ccc32)cc1	x	u	u	x	i	1.5%
Cc1ccc2c(=O)n3c(nc2c1)C(Cc1ccc(O)cc1)NC(=O)c1cccnc1-3 (configuration not stated)	-1.9%	u	u	-1.2%	i	-4.6%
Cc1cccc(NC(=O)CSc2cc(C)c(C#N)c3nc4ccccc4n23)c1	-26.4%	11.6µM*	i	u	i	18.4µM*
Cc1sc2ncnc(SC(C)C(=O)N3c4ccccc4Sc4ccccc43)c2c1C (configuration not stated)	7.9%	23.1µM*	u	5.9%	u	20.6µM*
O=C(COC(=O)CNC(=O)c1ccc(Cl)cc1Cl)NC1CCCCC1	0.9%	-2.4%	x	-2.7%	x	9.2%
COc1ccc(Nc2c(-c3ccc(C)o3)nc3ccccn23)cc1	3.8%	u	x	1.0%	x	u
Cc1ccc2nc(N/N=C\c3ccc([N+](=O)[O-])o3)nc(-c3ccccc3)c2c1	10.4%	u	18.4µM*	u	25.9µM*	23.1µM*
O=C1C2C3c4ccccc4C(c4ccccc43)[C@@H]2c2nc3ccccc3n21 (some centres not stated)	-13.6%	10.3µM*	i	-6.4%	i	11.6µM*
COc1ccc(CCNC(=O)c2c(O)nc3ccccn3c2=O)cc1	x	u	u	x	i	u
CSCCC(NC(=O)c1ccccc1Cl)C(=O)OCC(=O)N1CCCC1=O (configuration not stated)	16.9%	-1.8%	u	-1.1%	i	2.1%
CCCC(=O)Oc1c(Sc2ccc(C)cc2)c(C)nn1-c1ccccc1	x	-16.9%	x	x	x	-17.3%
O=C1CCCC/C=C\C[C@H](CC(=O)N(CCO)Cc2ccccc2)C(=O)NCCO1	10.3%	-2.9%	i	10.5%	i	-22.1%
